According to PubChem BioAssay (NCI):
The panel holds about 83,000 compounds, 20% with a hit somewhere; the sample as a whole holds those more often.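 Note: values are percent growth. 100 is the growth of untreated cells, values between 100 and 0 indicate rising inhibition; between -100 and 0 indicates cell death.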 A number with no mark means an inactive call. Activity calls are given as the source filed them. Rule for the calls: active = growth percent below 10; inactive = the rest.

test system: HS 578T breast; assay: NCI-60 one-dose screen, 48 h (100 = growth as untreated, 0 = no growth, -100 = all killed); settings: 10 µM unless noted

Going from `Cc1nc2sc(C(=O)Nc3cccc(Br)c3)c(N)c2cc1C(O)c1ccccc1` (stereo not drawn) to `Nc1n[nH]c2cccc(C#Cc3cccc(NC(=O)c4cc(F)cc(C(F)(F)F)c4)c3)c12`, the growth rises from 21% to 36.8%.

Going from `CC(C)c1ccc(Cc2cnc(NC(=O)c3cc(Br)cs3)s2)cc1` to `Cn1cc(-c2nonc2-c2cn(C)c3ccccc23)c2ccccc21`, the growth rises from 19.8% to 30.7%.

Going from `COC(CC(F)F)c1cn(S(=O)(=O)c2ccc(C)cc2)c2ccccc12` (stereo not drawn) to `CS(=O)(=O)c1ccc(-c2cnn3ccc(-c4cccc(S(=O)(=O)C5CC5)c4)nc23)cc1`, the growth rises from 32.5% to 45.5%.

First: Cc1c(-c2ccc(O)cc2)n(Cc2ccc(OCCN3CCCCCC3)cc2)c2ccc(O)cc12
Second: O=S(=O)(NCCNc1nccc(-c2c(-c3ccc(F)c(O)c3)nc3occn23)n1)c1ccc(Cl)cc1
The growth of the first is lower: 68.4% for the first, 89% for the second.

Compared with `CCOC(=O)C(=O)C(C(=O)OCC)c1ccccc1` (stereo not drawn), `N#Cc1nc(-c2ccc(F)cc2)oc1S(=O)(=O)N1CCOCC1` is higher in growth: 94.2% for the first, 123% for the second.

In the case of `Cc1ccc(-c2nc([P+](c3ccccc3)(c3ccccc3)c3ccccc3)c(S(=O)(=O)c3ccc(C)cc3)o2)cc1`, the growth is reported as -9.93% (active).
With `Cc1ccc(C[P+](c2ccccc2)(c2ccccc2)c2ccccc2)cc1` the growth was 8.62% (active).
For `CC1=C2[C@@H](CC1)[C@]1(C)O[C@@](C(C)C)(C[C@H]1OC(=O)[C@H](C)O)[C@H]2OC(=O)/C=C/c1ccccc1`, the growth was -2.45% (active).

test system: NCI/ADR-RES ovarian; assay: as above; settings: 10 µM unless noted

Going from `Cc1cc(S(=O)(=O)/N=C(\N)n2nc(C)c(C)c2C)c(SCc2ccccc2)cc1Cl` to `Cc1nc2sc(C(=O)Nc3cccc(Br)c3)c(N)c2cc1C(O)c1ccccc1` (stereo not drawn), the growth falls from 57.4% to 11.7%.

Compared with `CS(=O)(=O)Nc1cncc(-c2ccc3ncnc(Nc4cncc(Cl)c4)c3c2)c1`, `CS(=O)(=O)c1ccc(-c2cnn3ccc(-c4cccc(S(=O)(=O)C5CC5)c4)nc23)cc1` is lower in growth: 95.7% for the first, 71.8% for the second.

Compared with `CC(C)(Sc1cc(C(C)(C)C)c(OC(=O)CCCC(=O)O)c(C(C)(C)C)c1)Sc1cc(C(C)(C)C)c(OC(=O)CCCC(=O)O)c(C(C)(C)C)c1`, `COc1cc2nc3cc([N+](=O)[O-])ccc3c(NCCNCC(C)O)c2cc1OC` (stereo not drawn) is higher in growth: 70% for the first, 75.1% for the second.

Compared with `COc1cc2c(c(OC)c1OC)CCC(c1cccc(NC(=O)c3ccc(Br)cc3)c1)O2` (stereo not drawn), `O=C(Nc1ccc(Oc2cccc(F)c2)c(Cl)c1)c1cccnc1` is lower in growth: 84.1% for the first, 13.9% for the second.

First: COc1ccc(CNc2c3ccccc3nc3ccccc23)cc1
Second: COc1ccc(-c2nc3cc(C(=O)NCc4ccccc4)ccc3n2C2CCCCC2)cc1
The growth of the first is lower: 38.8% for the first, 88.5% for the second.

Compared with `N#CSc1c[nH]c2cccc(/C=C/C(=O)/C=C(/C=C/c3cccc4[nH]cc(SC#N)c34)OB(F)F)c12`, `Cc1cn(-c2cc(NC(=O)c3cccc(C#Cc4cccc5[nH]nc(N)c45)c3)cc(C(F)(F)F)c2)cn1` is higher in growth: 25.7% for the first, 67.1% for the second.

First: CC1=NC2=Nn3c(c4cnn(-c5ccccc5)c4n/c3=N\N)NN2C(c2ccccc2)=C1
Second: Cn1cc(-c2nonc2-c2cn(C)c3ccccc23)c2ccccc21
The growth of the first is higher: 97.5% for the first, 17.4% for the second.

Compared with `COc1ccc(\C=N/N=C(N)/C(N)=N\N=C/c2ccc(OC)cc2)cc1`, `Cc1ccc(/C=C2\COc3ccc(O)cc3C2=O)cc1` is lower in growth: 107% for the first, 101% for the second.

Going from `NC(=O)c1cccc(-n2ccc3cc(NC(=O)c4ccc(N5CCOCC5)c(C(F)(F)F)c4)ccc32)n1` to `Nc1n[nH]c2cccc(C#Cc3cccc(NC(=O)c4cc(F)cc(C(F)(F)F)c4)c3)c12`, the growth rises from 66.1% to 93.1%.

Going from `C=CCn1c(SCC(=O)Nc2ccc(C(=O)/C=C/c3ccc(Cl)cc3)cc2)nnc1-c1ccc(Br)cc1` to `O=C(NNC(=O)c1ccc(NC(=O)c2ccccn2)cc1)Nc1ccc([N+](=O)[O-])cc1`, the growth rises from 74.7% to 106%.

Going from `CCCc1c(OC(=O)c2ccccc2)nc2[nH]c(=O)sc2c1C` to `CCOC(=O)C(=O)C(C(=O)OCC)c1ccccc1` (stereo not drawn), the growth rises from 97.9% to 109%.

First: CCOC(=O)c1cc(C)n(-c2ccc(C(=O)O)cc2)c1C
Second: COC(CC(F)F)c1cn(S(=O)(=O)c2ccc(C)cc2)c2ccccc12 (stereo not drawn)
The growth of the first is higher: 89.6% for the first, 36.3% for the second.

Going from `O=C1NC(=O)C(Cc2ccc(OCc3ccc(-c4ccc(Cl)cc4Cl)cc3)cc2)S1` (stereo not drawn) to `Cc1c(-c2ccc(O)cc2)n(Cc2ccc(OCCN3CCCCCC3)cc2)c2ccc(O)cc12`, the growth rises from 22.7% to 85.7%.

First: CC/C=C\C[C@H](O)C/C=C1/C(=O)C=C[C@@H]1C/C=C\CCCC(=O)N(C)C
Second: NC(=O)CSc1oc(-c2ccccc2)nc1S(=O)(=O)c1ccc(Br)cc1
The growth of the first is lower: 16.7% for the first, 86.4% for the second.

Going from `COc1cc(-c2nccc3[nH]c(-c4ccc5cc[nH]c5c4)nc23)cc(OC)c1OC` to `O=S(=O)(NCCNc1nccc(-c2c(-c3ccc(F)c(O)c3)nc3occn23)n1)c1ccc(Cl)cc1`, the growth rises from 12.7% to 102%.

Compared with `Cc1ccc(-c2nc([P+](c3ccccc3)(c3ccccc3)c3ccccc3)c(S(=O)(=O)c3ccc(C)cc3)o2)cc1`, `Cc1ccc(C[P+](c2ccccc2)(c2ccccc2)c2ccccc2)cc1` is higher in growth: 59.5% for the first, 93.5% for the second.

In the case of `N#Cc1nc(-c2ccc(F)cc2)oc1S(=O)(=O)N1CCOCC1`, the growth is reported as 91.1%.

`CN(C)CC(C)(C)C(=O)/C=C/c1ccccc1` was tested, and the growth was -9% [25 µM] (active).
`Oc1c(I)cc(I)cc1CNCCN(Cc1ccccn1)Cc1ccccn1` was tested, and the growth was -18.4% (active).
`C=CC[Se]C(=O)Cc1c(C)n(C(=O)c2ccc(Cl)cc2)c2ccc(OC)cc12` was tested, and the growth was -7.75% (active).
With `CCC(=C(c1ccc(OCCN2CCCCC2)cc1)c1ccc(OCCN2CCCCC2)cc1)c1ccc(Cl)cc1` the growth was -84.6% (active).
For `CCCCCN1C(=O)/C(=c2\sc3n(c2=O)C2C(NN=3)N(CC)C(=O)N2CC)c2ccccc21` (stereo not drawn), the growth was -11.1% (active).
`CC(C)c1ccc(Cc2cnc(NC(=O)c3cc(Br)cs3)s2)cc1` was tested, and the growth was 6.8% (active).
For `CC1=C2[C@@H](CC1)[C@]1(C)O[C@@](C(C)C)(C[C@H]1OC(=O)[C@H](C)O)[C@H]2OC(=O)/C=C/c1ccccc1`, the growth was 4.27% (active).
